Publication PMC8384837, “Expanding the binding specificity for RNA recognition by a PUF domain”

Target: PUM1 PUF domain R5-TRV (Homo sapiens, UniProt Q14671 828-1176, C1007T;Q1011V)
Assay: yeast three-hybrid, YBZ-1, SC-Leu-His + 0.5 mM 3-AT, 4 days
Details: tags: N-Gal4 AD-HA kept; label: inside an RPR1-promoter hybrid RNA with tandem MS2 sites; ssRNA
Procedure, shortened: (§1)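 The interaction score is the logarithmic change in variant frequency from input to selection. It uses log2, with a pseudocount of 1 for absent variants, and frequencies came from PCR-amplified, Illumina-sequenced repeat regions. The libraries were Pumilio-1 PUF domains randomized at the three base-contacting residues per repeat, co-expressed with matching RNA elements in strain YBZ-1 (LexA–MS2 coat fusion, HIS3 reporter). Plating lasted four days on SC-Leu (input) or SC-Leu-His + 0.5 mM 3-AT (selection).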

PUM1 PUF domain R5-TRV, sequence (Q14671 828-1176 C1007T/Q1011V): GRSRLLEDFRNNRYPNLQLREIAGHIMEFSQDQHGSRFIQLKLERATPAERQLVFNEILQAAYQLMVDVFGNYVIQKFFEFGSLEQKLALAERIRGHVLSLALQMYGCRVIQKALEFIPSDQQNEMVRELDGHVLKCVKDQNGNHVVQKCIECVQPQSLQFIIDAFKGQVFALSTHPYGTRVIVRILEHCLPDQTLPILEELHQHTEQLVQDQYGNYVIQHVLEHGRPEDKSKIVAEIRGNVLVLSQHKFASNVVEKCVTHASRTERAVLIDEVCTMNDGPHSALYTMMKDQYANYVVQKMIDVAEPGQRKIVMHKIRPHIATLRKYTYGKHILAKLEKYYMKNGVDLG

| Sequence | binding signal |
| --- | --- |
| GGCUAGAACUAGUGGAUCCCCCGGCGCCCGGCGGCUCGAGCCCGGGUAAGUGUGAAUAGUCUGCAUGCCGCCGGGCGCCAUGCCUGCAGGUCGACUCUAGAAAACAUG | 3.38 log2 enrichment (interaction score) |
| GGCUAGAACUAGUGGAUCCCCCGGCGCCCGGCGGCUCGAGCCCGGGUAAGUGUAAAUAGUCUGCAUGCCGCCGGGCGCCAUGCCUGCAGGUCGACUCUAGAAAACAUG | 4.29 log2 enrichment (interaction score) |
| GGCUAGAACUAGUGGAUCCCCCGGCGCCCGGCGGCUCGAGCCCGGGUAAGUGUUAAUAGUCUGCAUGCCGCCGGGCGCCAUGCCUGCAGGUCGACUCUAGAAAACAUG | 3.28 log2 enrichment (interaction score) |

Target: PUM1 PUF domain R8-CYR (Homo sapiens, UniProt Q14671 828-1176, N1122C;Q1126R)
Sequence (Q14671 828-1176 N1122C/Q1126R): as the sequence (Q14671 828-1176 C1007T/Q1011V) above, with T180C, V184Q, N295C, Q299R counted along it
Assay: as above
Details: tags: N-Gal4 AD-HA kept; label: inside an RPR1-promoter hybrid RNA with tandem MS2 sites; ssRNA
Procedure, shortened: as §1

| Sequence | binding signal |
| --- | --- |
| GGCUAGAACUAGUGGAUCCCCCGGCGCCCGGCGGCUCGAGCCCGGGUAAGGGUAAAUAGUCUGCAUGCCGCCGGGCGCCAUGCCUGCAGGUCGACUCUAGAAAACAUG | 2.63 log2 enrichment (interaction score) |
| GGCUAGAACUAGUGGAUCCCCCGGCGCCCGGCGGCUCGAGCCCGGGUAAGUGUAAAUAGUCUGCAUGCCGCCGGGCGCCAUGCCUGCAGGUCGACUCUAGAAAACAUG | 4.59 log2 enrichment (interaction score) |
| GGCUAGAACUAGUGGAUCCCCCGGCGCCCGGCGGCUCGAGCCCGGGUAAGCGUAAAUAGUCUGCAUGCCGCCGGGCGCCAUGCCUGCAGGUCGACUCUAGAAAACAUG | 4.19 log2 enrichment (interaction score) |
